High-throughput results as filed in PubChem.
Sa ugtP lethal = kills S. aureus RN4220 lacking UgtP; S. aureus RN4220 ugtP deletion, OD600 growth, 16 h; growth inhibition, % (concentration not given with the values); 330,000 compounds, 0.54% hits; in the data active = growth inhibition above about 68%;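 also: plate controls were untreated wells for no effect and antibiotic for full effect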
Mtb bLac sens = beta-lactam sensitization of Mtb H37Rv | M. tuberculosis H37Rv growth with meropenem, percent inhibition | AID 434955 | inhibition, % at 25 µM | 330,000 compounds, 0.27% hits; call rule not given here;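 also: growth measured after seven days incubation then overnight dye step; 0% = bacteria only wells and 100% = bacteria with antibiotic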
RN4220 kill = S. aureus RN4220 growth inhibition. OD600, 16 h. inhibition, % (concentration not given with the values). 330,000 compounds, 0.33% hits; in the data active = inhibition above about 85%;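 also: plate controls were untreated cells for no effect and reference antibiotic for full effect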
Vc quorum ag = inducers of Vibrio cholerae quorum light production without autoinducers; 350,000 compounds, 0.16% hits; AID 588436; V. cholerae BH1578 lux reporter, luminescence, 6 h; activation, % at 18.7 µM; in the data active = activation mostly above about 9.7%, no sharp cut-off; inconclusive = no clear call, values can overlap the other calls; inactive = mostly below about 3.7%
PfHsp40 yeast = compounds rescuing yeast from Plasmodium falciparum HSP40 toxicity. S. cerevisiae expressing PfHsp40, growth rescue, ATP luminescence. growth rescue, % at 12.5 µM. 340,000 compounds, 0.68% hits. AID 504582; in the data active = growth rescue above about 28%, passing the limit was not always enough; inconclusive = no clear call, values can overlap the other calls;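 also: yeast W303a lacking pdr1 and pdr3 grown in galactose medium; growth measured after three days at 30 °C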
The depositor's hits bear a star; i = inactive; ? = inconclusive; / = no result given. The list is not random: actives were taken first. Their share in the collection is about 1.2%.

SMILES | Sa ugtP lethal | Mtb bLac sens | RN4220 kill | Vc quorum ag | PfHsp40 yeast
Cc1ccc(C(=O)NNC(=O)c2cccc(S(=O)(=O)N3CCOCC3)c2)cc1 | -4 | -3 | 4 | i | -2
Cc1ccc(C2C3C(=O)N(C)C(=O)C3[C@]3(Cc4ccccc4)C(=O)N(CCO)CC(=O)N23)o1 (stereo partly specified) | -1 | / | 1 | / | /
CCOc1ccc(-c2[nH]ncc2Oc2cccc(OC)c2)c(O)c1 | 2 | 3 | -17 | / | 336*
C=CCN1C(=O)/C(=C/c2ccc(OC(C)=O)c(OCC)c2[N+](=O)[O-])SC1=S | 100* | / | 99* | 0 | -1
O=C(O)c1ccccc1NS(=O)(=O)c1ccc(N/N=C/c2ccc(O)c(O)c2)c([N+](=O)[O-])c1 | / | / | / | 1 | 7
COc1cccc(C(=O)NNC2=C(C(=O)C(F)(F)F)CCC2)c1 | 93* | 15 | -6 | 0 | -1
Nc1ncnc2c1ncn2[C@@H]1O[C@H](CNC(=O)[C@@H](N)C2CCCCC2)[C@@H](O)[C@H]1O | 2 | / | 1 | -2 | 73*
O=C(CSc1nc2ccccc2c(=O)n1Cc1ccccc1)Nc1ccc(Br)cc1C(=O)O | 99* | -8 | 76 | 0 | 1
COc1ccc(-c2nc(-c3ccccc3)c(-c3cc([N+](=O)[O-])ccc3C)[nH]2)cc1O | 44 | 55 | 41 | -3 | -1
COc1ccc(C(C)=NNS(=O)(=O)c2cc(C)ccc2C)c(OC)c1 | 0 | / | 8 | / | /
COc1ccc(-c2nc(-c3ccc4c(c3)OCO4)[nH]c2-c2ccc(OC)cc2)cc1 | 87* | 6 | 16 | i | 3
CCCCN1CC(=O)N2C3c4cc(Cl)ccc4OCC3C(C(=O)OCC)[C@]2(C)C1=O (stereo partly specified) | 0 | / | 6 | / | /
O=C(C=Cc1ccccc1)N1CCCC1CO (stereo unspecified) | -2 | / | -2 | / | /
O=[N+]([O-])c1ccc(-c2nc(Cl)c3c(n2)CCCC3)o1 | / | / | / | 30* | /
CC(C)=CCCC1(C)C=Cc2c(c(C)cc3c2[nH]c2cc(O)ccc23)O1 (stereo unspecified) | 101* | -7 | 90 | 0 | ?
CC(C)(C)OC(=O)CC1CC=CCC(CC(=O)N(CCO)Cc2ccccc2)C(=O)NCCOC1=O (stereo unspecified) | -1 | / | 2 | / | /
O=[N+]([O-])c1ccc(Cl)cc1Sc1nc2ccccc2o1 | 21 | -6 | 23 | i | 165*
Cc1nc2c(ccc3nc(NC(=O)Cc4ccccc4)sc32)s1 | / | 70 | / | 0 | 29*
CSC(=S)N/N=C/c1ccc(Br)cc1 | / | 94 | / | / | -1
Cc1cc(Nc2ncc(Cl)cc2Cl)n(-c2ccccc2C)n1 | 2 | 1 | 7 | 0 | 0
CC(C)CC(NC(=O)c1[nH]cnc1C(=O)NC(Cc1ccccc1)C(=O)OC(C)(C)C)C(=O)OC(C)(C)C (stereo unspecified) | 2 | / | 6 | / | /
C=C(C)C(=O)N1CC2(CC(c3cccc(NC(=O)CC(c4ccccc4)c4ccccc4)c3)=NO2)CC1C(N)=O (stereo unspecified) | 6 | / | 4 | / | /
O=C(NN=Cc1ccc(Cl)cc1Cl)c1n[nH]c2c1CCCC2 | 0 | / | 5 | / | /
O=C(NN=Cc1c[nH]c2ccccc12)c1cc(-c2ccc(-c3ccccc3)cc2)n[nH]1 | 28 | / | 87* | / | /
O=[N+]([O-])c1cccc(NN=Cc2cc([N+](=O)[O-])ccc2O)c1 | 22 | / | 53 | / | /
SMILES | Sa ugtP lethal | Mtb bLac sens | RN4220 kill | Vc quorum ag | PfHsp40 yeast
CC(C)(C)c1ccc(C(=O)CC(Sc2ccc(Cl)cc2)C(=O)O)cc1 (stereo unspecified) | 55 | 38 | -3 | i | 75*
CC1(C)OC2CC3C4CCC5=CC(=O)C=C[C@]5(C)[C@@]4(F)C(O)C[C@]3(C)[C@]2(C(=O)CO)O1 (stereo partly specified) | -4 | / | 4 | / | /
C/C(=N\NC(=S)NC1CCCCC1)c1cccs1 | / | 97 | / | i | 3
CCN1C(=O)C2C(c3ccc(-c4ccc(F)cc4)cc3)N3CCC[C@@]3(C(=O)OC)C2C1=O (stereo partly specified) | -5 | / | -5 | / | /
CCSC(=S)c1c(C)[nH]n(-c2ccccc2)c1=O | 73 | 61 | 72 | -1 | 34*
CCn1nc(C)cc1C(=O)Sc1ccc(Cl)cc1Cl | 96* | -2 | 24 | i | -3
O=C(CNC(=O)C(=Cc1ccccc1)NC(=O)c1ccc(Br)cc1)OCc1ccccc1 | 17 | / | 12 | / | /
C/C(C=NNC(=O)c1cc(-c2ccc3ccccc3c2)n[nH]1)=C\c1ccco1 | -17 | / | 7 | / | /
COc1ccc(S(=O)(=O)N(C)CC2Oc3ccc(NS(=O)(=O)c4c(C)noc4C)cc3C(=O)N(C(C)CO)CC2C)cc1 (stereo unspecified) | 1 | / | 6 | / | /
NC(=O)Nc1ccc(Nc2ccccc2)cc1 | 1 | -8 | 0 | i | 1
CCC(=O)NC(c1ccco1)c1cc(Cl)c2cccnc2c1O (stereo unspecified) | -5 | -4 | 7 | 0 | 277*
O=C1C(=Cc2cccs2)N=C(c2cccs2)N1Nc1ccccc1 | -26 | / | -5 | / | /
CCc1ccccc1NCC(=O)Nc1ccc(Cl)c(C(F)(F)F)c1 | 90* | 5 | 83 | 5 | ?
Cc1c(CCOC(=O)c2ccc(Cl)cc2Cl)sc[n+]1CC(=O)c1ccc(Br)cc1 | -19 | 35 | 52 | -2 | 0
COc1ccccc1CC(=O)Nc1cccc(S(=O)(=O)N2CCOCC2)c1 | 11 | -8 | 5 | -1 | 94*
CC(C)C(=O)NNC(=O)CC(=O)Nc1ccccc1C(=O)O | -1 | -7 | 3 | -1 | 40*
CCOc1ccc(C=C2SC(=S)N(C(C(=O)O)c3ccccc3)C2=O)cc1OCC (stereo unspecified) | -6 | / | 14 | / | /
Cc1ccc(NC(=O)c2cc3nc(C)cc(C)n3n2)cc1 | 14 | 4 | 21 | 2 | 47*
CC(/C=C/c1ccccc1)=NNC(=O)c1cc(C)[nH]n1 | -8 | / | 10 | / | /
CCc1ccc(/C=C/C(=O)C2C(=O)c3ccccc3C2=O)cc1 | 97* | 98 | 100* | i | 0
Cc1ccc(NC(=O)C2C(C(=O)O)C3C=CC2C32CC2)cc1 (stereo unspecified) | 6 | -20 | 5 | i | 2
COc1cccc(NC(=O)CN(C)C(=O)c2ccccc2OCC(=O)Nc2cccc(C(F)(F)F)c2)c1 | -8 | -7 | 1 | -1 | -1
CCCCS(=O)(=O)N1C2=NC(C(=O)OC)=C(C(=O)OC)C3N(C)c4ccc(OC)cc4[C@]23CC1C(=O)OC (stereo partly specified) | -3 | / | 1 | / | /
CC(=O)Oc1c(Sc2ccccc2[N+](=O)[O-])c(C)nn1C(C)(C)C | 2 | -4 | 6 | i | 42*
CCCSc1nc2c(cnn2-c2ccccc2)c(=O)n1N | 6 | 2 | 4 | 1 | 2
SMILES | Sa ugtP lethal | Mtb bLac sens | RN4220 kill | Vc quorum ag | PfHsp40 yeast
Cc1cccc(COC(=O)CCCNC(=O)c2ccc(Cl)cc2)c1 | 3 | 14 | 3 | i | 77*
CCSc1nc2sc3c(c2c(=O)n1C1CCCCC1)CCN(C)C3 | 29 | / | 1 | 5 | 0
CCc1ccc2[nH]c3nc(SCC(=O)NNC(=O)c4ccc(C(C)(C)C)cc4)nnc3c2c1 | 85* | 3 | 19 | 0 | -1
Cc1ccc(-n2c(O)c(/C=N/NC(=O)C3COc4ccccc4O3)c3ccccc3c2=O)cc1 (stereo unspecified) | / | -1 | / | 0 | 205*
O=C1CCCCC1=CNCc1ccccc1 | -2 | / | 8 | / | /
COc1ccc(-c2nc(N3CCN(C)CC3)sc2-c2ccc(OC)cc2)cc1 | 99* | 50 | -4 | 0 | -1
CCC(=O)NC(c1cccs1)c1cc([N+](=O)[O-])c2cccnc2c1O (stereo unspecified) | 98* | 5 | 96* | 96* | 0
